From PubChem BioAssay AID808 (Columbia University Molecular Screening Center, 2007)
The whole screen tested about 93,000 compounds, of which about 180 (0.19%) were called active. The sample holds actives, similar compounds and a random draw of the others, so the mix is not that of the screen. A number with no mark means an inactive call.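 The calls were made as follows: active = activation above the screen mean plus 3 SD, with well images confirming the hit on visual review (cut at about 28% in these data, passing the limit was not always enough); inconclusive = activation above that limit but images do not confirm it; inactive = activation not above that limit.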

Assay: enhancers of endothelial VCAM-1 upregulation by TNFa – imaging, HUVEC, TNFa stimulus, immunofluorescence, primary screen (AID 808);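 also: signal is the number of cytoplasmic VCAM-1 stained grains per positive cell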
Details: HUVEC TNFa-stimulated VCAM-1 immunofluorescence, high-content imaging; at 2 µM; active compounds read high; scaled per plate to unstimulated/TNFa-only wells

| Structure (SMILES) | activation |
| --- | --- |
| Cc1cccc2cc(CN(Cc3ccc4c(c3)OCO4)Cc3nnnn3C3CCCC3)c(=O)[nH]c12 | 37.5% (active) |
| Cc1cccc(Cn2c(SCCO)nc3c2c(=O)n(C)c(=O)n3C)c1 | -4.1% |
| COC(=O)c1c(-c2cccs2)csc1NC(=O)CSc1ncnc2sc(C)c(C)c12 | 1.8% |
| Cc1[nH]c2ccccc2c1C(=O)CSCC(=O)O | 4.2% |
| CC(=O)c1cc(NC(=O)c2ccccc2)c(=O)oc1/C=C/N(C)C | 16.1% |
| Cc1cc(=O)oc(C)c1C(=O)NC1CC(C)(C)NC(C)(C)C1 | 12.6% |
| CCC(=O)Nc1cccc(NC(=O)c2cccnc2)c1 | -7.7% |
| Cc1ccc2c(c1)sc1ncc(NC(=O)c3ccccc3)c(=O)n12 | -3.1% |
| COc1cc(-c2nc(-c3ccncc3)no2)cc(OC)c1OC | 1.5% |
| O=C1c2ccccc2C2=Nc3ccccc3SC(c3ccccc3F)C12 (centres undefined) | -0.2% |
| O=C(NCc1cccnc1)Nc1ccccc1F | 10.6% |
| CN(C)S(=O)(=O)c1ccc(N2CCCC2)c(C(=O)NCc2ccccc2)c1 | -5.1% |
| CCOc1ccccc1Nc1nnc(SCc2ccc(C(=O)OC)o2)s1 | -4.9% |
| CC(C)Nc1nc(N(c2ccccc2)c2ccccc2)nc(-n2ccnc2)n1 | 3.2% |
| c1ccc(-c2cn3cccnc3n2)cc1 | -0.6% |
| CCOc1ccc(N=C2NC(=O)S/C2=C\c2ccc(O)cc2)cc1 | 29.2% (active) |
| Nc1cc(=O)nc(SCc2ccccc2)n1Cc1ccco1 | -95% |
| CCOC(=O)CCP(=O)(O)C(O)(c1ccccc1)c1ccccc1 | -1.8% |
| COc1ccc2c(c1OC)C(=O)N(c1ncn[nH]1)C2 | -7.1% |
| Cc1ccc(-n2nc3ccc(NC(=O)/C=C/c4ccco4)cc3n2)cc1C | -46.8% |
| Cc1cccc(C)c1N1CCN(S(=O)(=O)N2CCOCC2)CC1 | -11.4% |
| CCOC(=O)c1c(N=CN(C)C)c(C#N)c2n1CCCC2 | -8.6% |
| Cc1cnc(NC(=O)CSc2nnc(-c3ccccc3)n2Cc2ccccc2)s1 | -2% |
| COCCNC(=O)c1snc2ccc(Cl)cc12 | 11.1% |
| CSc1nnc2c(n1)OC(c1cn(C)c3ccccc13)N(C(C)=O)c1ccccc1-2 (centres undefined) | -5% |

| Structure (SMILES) | activation |
| --- | --- |
| COCCOC(=O)C1=C(C)N=c2s/c(=C\c3cccs3)c(=O)n2C1c1cccs1 (centres undefined) | -3.2% |
| CCOC(=O)c1sc(NC(=S)n2cc(C)cn2)c(C(=O)OCC)c1C | -0.6% |
| Cn1c2ccccc2c2c(C(=O)N3CCN(c4ccc(F)cc4)CC3)cn(C3CCCC3)c(=O)c21 | -11.3% |
| CCCNC(=O)Nc1ccccc1C(=O)Nc1ccc(OC)cc1 | -2.4% |
| C=CCn1c2ccccc2c2nnc(SC(CC)C(=O)Nc3nc(C)c(C(=O)OCC)s3)nc21 (centres undefined) | 10% |
| Cc1c(C(=O)OCC(=O)N(CCC#N)c2ccccc2)oc2c1ccc1ccccc12 | -4.9% |
| C=CCOc1ccc(/C=N/n2cncn2)cc1OC | 4.4% |
| Cn1c(C(=O)OC(C(=O)NC2CCCCC2)c2ccccn2)cc2sccc21 (centres undefined) | 7.6% |
| CSCCC(C(=O)NC1=NCCS1)N1C(=O)c2ccccc2C1=O (centres undefined) | 5.7% |
| COc1ccc(-n2nnnc2SCC(=O)c2ccc(OC)c(OC)c2)cc1 | -6.6% |
| Cc1cc(=O)oc2cc(OCC3CC(c4ccccc4Cl)=NO3)ccc12 (centres undefined) | -59.7% |
| CC1(C)C2CCC13CS(=O)(=O)NC3C2 (centres undefined) | 19.3% |
| Cc1[nH]n(-c2ccc(Cl)cc2)c(=O)c1/C=N/n1c(C)nc2ccccc2c1=O | 9.2% |
| O=C(COC(=O)c1ccc(S(=O)(=O)N2CCc3ccccc3C2)cc1)NC(=O)NCc1ccco1 | -0.5% |
| CCOC(=O)N1CCN(C(c2cccnc2)c2ccc3cccnc3c2O)CC1 (centres undefined) | -10% |
| Cc1ccc(C)c(NC2=NCC(=O)N2c2ccc3c(c2)OCCO3)c1 | 21.9% |
| Cc1nc2nc[nH]n2c(=O)c1NC(=O)c1cccc(OCC(C)C)c1 | -5.4% |
| CCC(C)(C)n1nnnc1C(c1cccs1)N1CCN(c2nc3ccccc3s2)CC1 (centres undefined) | 0.6% |
| Cc1n[nH]c(C)c1S(=O)(=O)N1CCCC(C(=O)NCC2COc3ccccc3O2)C1 (centres undefined) | -3.9% |
| CCCN1Cc2cccc(C(=O)Nc3ccc(S(=O)(=O)N4CCCCCC4)cc3)c2C1=O | 1.5% |
| CCOc1ccc(OCc2ccc(C(=O)Nc3cccc(C)n3)o2)cc1 | 9.1% |
| C/C(=N\NC(=O)c1ccc(C)cc1)C1C(=O)c2ccccc2C1=O | -6.4% |
| COc1ccccc1NC(=O)CSc1nnc(Cn2nnc(-c3ccccc3)n2)n1-c1ccccc1 | 11.3% |
| CC1(C)CC(=O)C=C(N2CCCC2)C1 | 79% (active) |
